From PubChem BioAssay
KDM5B inhibitor = KDM5B demethylase inhibition; hit rate 2.6% among 220,000; Q9UGL1; AID 1347165; KDM5B demethylase, FDH-coupled NADH fluorescence (FDH is formaldehyde dehydrogenase); Potency, µM (titrated, usually from 57.7 µM), actives largely listed as inhibitors; active = well fitted inhibition curve with a large enough effect; note: nearly all actives have a fitted effect of over 70% in size
Target sequence (Q9UGL1 whole entry, looked up): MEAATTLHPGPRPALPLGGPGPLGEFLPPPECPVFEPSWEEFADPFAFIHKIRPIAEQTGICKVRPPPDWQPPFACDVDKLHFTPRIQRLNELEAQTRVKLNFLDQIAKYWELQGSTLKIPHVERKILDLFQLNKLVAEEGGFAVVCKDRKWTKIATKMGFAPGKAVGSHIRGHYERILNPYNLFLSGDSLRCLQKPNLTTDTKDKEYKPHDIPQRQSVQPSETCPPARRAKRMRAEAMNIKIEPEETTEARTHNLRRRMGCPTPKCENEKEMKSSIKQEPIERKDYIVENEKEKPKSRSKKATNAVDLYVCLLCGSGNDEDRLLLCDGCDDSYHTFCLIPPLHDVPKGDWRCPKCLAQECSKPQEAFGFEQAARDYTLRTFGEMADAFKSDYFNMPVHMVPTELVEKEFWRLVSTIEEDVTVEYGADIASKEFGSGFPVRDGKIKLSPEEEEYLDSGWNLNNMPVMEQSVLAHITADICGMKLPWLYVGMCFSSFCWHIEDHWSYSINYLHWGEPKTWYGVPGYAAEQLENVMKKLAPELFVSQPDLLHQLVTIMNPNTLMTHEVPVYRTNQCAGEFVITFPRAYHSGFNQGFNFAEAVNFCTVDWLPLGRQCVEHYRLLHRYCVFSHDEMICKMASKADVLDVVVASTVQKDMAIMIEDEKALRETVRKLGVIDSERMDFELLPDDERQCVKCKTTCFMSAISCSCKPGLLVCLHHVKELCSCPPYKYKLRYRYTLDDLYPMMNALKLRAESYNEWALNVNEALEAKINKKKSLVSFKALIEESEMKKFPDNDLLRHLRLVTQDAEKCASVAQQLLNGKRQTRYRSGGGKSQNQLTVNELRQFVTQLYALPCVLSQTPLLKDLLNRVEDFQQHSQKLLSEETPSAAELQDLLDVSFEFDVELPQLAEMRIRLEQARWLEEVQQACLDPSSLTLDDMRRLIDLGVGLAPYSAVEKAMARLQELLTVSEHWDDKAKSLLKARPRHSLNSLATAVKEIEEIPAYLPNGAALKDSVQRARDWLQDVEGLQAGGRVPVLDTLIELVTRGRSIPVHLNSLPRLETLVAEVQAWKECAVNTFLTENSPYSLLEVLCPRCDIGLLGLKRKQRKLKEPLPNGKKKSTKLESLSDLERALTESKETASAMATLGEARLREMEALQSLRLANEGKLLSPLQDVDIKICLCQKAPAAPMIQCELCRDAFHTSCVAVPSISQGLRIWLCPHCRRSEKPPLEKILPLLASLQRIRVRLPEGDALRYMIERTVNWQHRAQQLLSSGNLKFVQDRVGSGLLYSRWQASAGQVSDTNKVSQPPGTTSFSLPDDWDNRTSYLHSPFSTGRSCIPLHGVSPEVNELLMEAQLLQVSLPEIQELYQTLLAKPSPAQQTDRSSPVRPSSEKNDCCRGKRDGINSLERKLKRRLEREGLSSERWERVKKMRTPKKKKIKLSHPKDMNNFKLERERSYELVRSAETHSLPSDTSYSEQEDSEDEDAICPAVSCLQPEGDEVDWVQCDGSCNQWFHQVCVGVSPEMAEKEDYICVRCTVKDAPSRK
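Here, H3K4me3 peptide (12.5 µM in substrate mix) is demethylated by KDM5BΔAP, 200 nM final, after 10 min compound exposure. Formaldehyde product is coupled through FDH (0.25 U/mL in mix) to NADH fluorescence; 30-min ΔRFU feeds dose-response curves.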
A number is an active result; – = inactive. The entries come from a sample that favours hits as a whole.

SMILES | KDM5B inhibitor
CSc1ccc(NC(=O)c2ccc(F)c(F)c2)cc1 | –
CC(C)N1CCC(CNC(=O)c2cc3ccccc3n2C)C1 (stereo not given) | –
CC(CNC(=O)c1ccco1)c1ccccc1 (stereo not given) | –
COCCN(C)Cc1c(C(=O)N(C)Cc2ccccc2)nc2ccccn12 | –
N#Cc1cc2c(=O)n(CCCCN3CCCC3)ccc2[nH]c1=O | 28µM
COc1ccc(C(CNC(=O)C2CCN(S(=O)(=O)c3ccc(C)cc3C)CC2)N(C)C)cc1 (stereo not given) | –
O=C(CCC1CCCN(S(=O)(=O)c2ccccc2)C1)NCc1ccc(Cl)cc1 (stereo not given) | –
CN(CC(=O)Nc1cc2[nH]c(=O)[nH]c2cc1Br)Cc1ccccc1N1CCOCC1 | –
CCn1c(C)ccc(C(=O)N[C@@H]2COCC[C@H]2Oc2ccccn2)c1=O | 28.2µM
Cc1ccc(Sc2nc3c(c(=O)[nH]c(=O)n3C)n2Cc2cccc(C)c2)cc1 | –
CCCCN1CCc2c(c3ccccc3n2Cc2ccccc2)C1 | –
O=C(Nc1ccccc1)N1Cc2[nH]cnc2C[C@H]1c1nc(-c2ccc(Cl)cc2)no1 | –
CCc1cccc(CC)c1NC(=O)c1cc(C)nc2ccccc12 | –
CC(C)c1ccccc1OCC(O)Cn1cnc2c(cnn2-c2ccc(F)cc2)c1=O (stereo not given) | –
COc1ccccc1-c1nc(C2CC(=O)N(C3CCCCC3)C2)no1 (stereo not given) | 20µM
CCc1ccc(C(=O)Nc2ccc(-c3nnc4n3CCCC4)cc2)cc1 | –
COC(=O)c1ccc(COC(=O)COc2ccc(C#N)cc2)o1 | –
CC1CCN(C(CNC(=O)c2ccccc2SC(F)F)c2cccs2)CC1 (stereo not given) | –
Cc1nc(CC2CCN(c3nccc(-c4cccnc4)n3)CC2)no1 | 22µM
O=[S+]([O-])(c1cccs1)N1CC(Oc2ccc(F)c(F)c2)C1 | –
O=C(c1ccc(F)cc1)N1Cc2[nH]cnc2C[C@H]1c1nc(-c2ccc3c(c2)OCO3)no1 | 40µM
Cn1ccc2c(C(=O)N[C@@H]3CCOC[C@H]3Oc3ccccn3)cccc21 | –
Cc1ccc(C(=O)N2CC(N(Cc3cccnc3)S(C)(=O)=O)C2)s1 | –
Cc1cccc2nc(C(=O)N3CCCC(c4[nH]ncc4-c4ccccc4)C3)cn12 (stereo not given) | –
O=C(c1ccc(Cl)cc1)N1CCN(C(=O)c2nnn3c2COC(c2ccccc2)C3)CC1 (stereo not given) | –
SMILES | KDM5B inhibitor
COc1ccc(-c2noc(-c3nnn4c3COC(c3ccc(F)cc3)C4)n2)cc1F (stereo not given) | –
COc1ccc(-c2[nH]nc3ncc(-c4ccc(C)cc4)nc23)cc1F | –
Cc1c(-c2ccc(Br)cc2)nc2ccccc2c1C(=O)O | –
O=C(NCC1(COc2cnccn2)C[C@@H](O)[C@@H](O)C1)c1nc2ccccc2[nH]1 (stereo not given in full) | 28µM
CN1CCN(c2ccc(-c3cn(C)c(=O)n4cc(COc5ccnn5C)nc34)cn2)CC1 | 39.8µM
CCCc1noc(-c2ccn3c(CNC(=O)c4cccnc4)nnc3c2)n1 | 28µM
Cc1cc(Cl)ccc1NC1CN(C(=O)OC(C)(C)C)C1 | –
COc1ccccc1OCCNC(=O)c1cn2ccnc(-c3ccccc3)c2n1 | –
CCn1cnnc1CC1CCN(C(=O)NCc2ccccc2)C1 (stereo not given) | –
S=C(NCc1ccccc1)NC1CCSc2ccc(Cl)cc21 (stereo not given) | –
Cc1ccsc1C(=O)NCc1cccnc1 | –
COc1cc(/C=C2\NC(=O)NC2=O)cc(I)c1OCc1ccc(F)cc1 | –
CCC1(N2CCN(S(=O)(=O)c3ccc4c(c3)CCCC4)CC2)CCN(C(=O)NC)C1 (stereo not given) | –
CCc1cccc(C)c1NC(=O)CSc1nc2ccncc2[nH]1 | –
Cn1cc(CN2CCc3ccccc32)ccc1=O | 10µM
COc1ccccc1-c1[nH]nc2ncc(C(=O)N3CCC(c4ccccc4)CC3)nc12 | –
CCOc1ccc(-c2cc3c(=O)n(CCNC(=O)c4ccc(F)c(F)c4)ccn3n2)cc1 | –
Cc1ccc(CCC(=O)NCCCN2CCCC2)cc1 | –
CCOC(=O)c1c(C)c(-c2ccccc2)n(CC(=O)NCCN(C)C)c1C | –
CC(=O)N1CCCC2(C1)C(=NC1CCCC1)NC(=O)N2c1cc(F)cc(F)c1 (stereo not given) | –
N#C/C(=C\c1ccc(-c2ccc(Br)cc2)o1)C(=O)c1ccccc1 | –
Cc1ccccc1C(=O)N1CCC(C(=O)Nc2ccc(C)c(S(=O)(=O)N3CCCCC3)c2)CC1 | –
O=C(NCc1cccc(C(F)(F)F)c1)c1n[nH]c2c1CCCC2 | –
COc1ccc(-c2ccc3c(c2)C(=O)N2CCN(C(=O)C4CCNCC4)C[C@@H]2C(=O)N3)c(OC)c1 | –
COC(=O)CNC(=O)c1cc(C(C)(C)C)nc2c1cnn2C | 89.1µM
SMILES | KDM5B inhibitor
COc1cccc(-c2cc(C(=O)NCc3cccnc3)c3c(c2)N(C)CCO3)c1OC | 35µM
CC(C)CNC(=O)c1cc(C2CC2)nc2c1c(C1CCCN1)nn2-c1ccccc1 (stereo not given) | –
Cc1nn(CC(=O)NCc2cccs2)c(=O)c2nc(C(C)C)sc12 | –
Cn1ccc2c(C(=O)NCc3cccnc3)nc(-c3ccccc3C(F)(F)F)cc21 | 35µM
O=C(CC(Nc1cc(C(F)(F)F)ccc1Cl)C(=O)O)c1ccccc1 (stereo not given) | –
CN(Cc1ccccc1)C(=O)c1ccnc(-c2nnc3ccc(N4CCOCC4)nn23)c1 | –
Cn1c(=O)c2c(SCC(=O)NCc3ccco3)nc(-c3ccccc3Cl)nc2n(C)c1=O | –
CC(C)NC(=O)c1ccc(Cl)cc1-n1cnnn1 | –
CS(=O)(=O)N(Cc1cccnc1)C1CN(C(=O)c2ccc3cc[nH]c3c2)C1 | 32µM
O=C(COc1cc(O)c2c(=O)cc(-c3ccccc3)oc2c1)NCc1ccc(F)cc1 | –
O=C(NCc1ccccn1)c1cc(F)cc(F)c1 | –
Cc1n[nH]c(C)c1C(N)C(=O)N1CCN(c2ccc3nccn3n2)CC1 (stereo not given) | 28µM
COc1ccccc1Nc1nc(-c2ccc3c(c2)CC(C)N3S(C)(=O)=O)cs1 (stereo not given) | –
Cc1noc(-c2cccc(F)c2)c1C(=O)NCc1cccc(Cl)c1 | –
CCOc1ccccc1CNC(=O)c1cc(C)nc2c(C)cccc12 | –
Cc1ccc(C)c(N2CCN(C(=O)c3ccc4c(c3)nc3n4CCCCC3)CC2)c1 | –
O=c1oc(-c2ccc(F)cc2)nn1CC(O)COc1ccc2ccccc2c1 (stereo not given) | –
Cn1c(=O)c2ccccc2n(CC(=O)Nc2ccc(C(F)(F)F)cc2)c1=O | –
COCc1ccc2c(c1)c(OC(C)(C)C(=O)NC1CCC(O)CC1)nn2CCC(C)C (stereo not given) | 31.6µM
COC(=O)c1ccc(CNC(=O)Cn2c(Cl)nc3c2c(=O)n(C)c(=O)n3C)cc1 | –
O=C(NCC(F)(F)F)C1CCCN(Cc2cccc(F)c2)C1 (stereo not given) | –
O=C(Nc1ccc(Cl)c(Cl)c1)c1cc2n(n1)CC(c1ccc(Cl)cc1)OC2 (stereo not given) | 28µM
CNc1ncc(CN(C)C(=O)c2cc(S(N)(=O)=O)ccc2F)cn1 | 22.4µM
N[C@H]1CCN2C(=O)c3cc(-c4ccccc4F)ccc3NC(=O)[C@H]12 | –
CNC(=O)C1CCN(C(=O)c2ccc(-c3ncc4cnc(-c5ccccc5)cn34)cc2)CC1 | 22µM
CN1Cc2ccc(NCc3ccccc3)nc2C(C)(C(=O)NCc2ccccc2)C1 (stereo not given) | –
Cc1cc(Br)cc(Cl)c1OCC(=O)Nc1cccc(N2CCCC2=O)c1 | –
CCCc1nc2ccccc2c(C(=O)OCC(=O)NC(C)C(C)C)c1CC (stereo not given) | –
COc1ccc(C2=C(O)C(=O)N(Cc3cccnc3)C2c2ccccc2F)cc1 (stereo not given) | –
Cc1sc(NC(=O)CC(C)(C)C)c(C#N)c1C | –
